Test results published in PubChem BioAssay (NCATS).
Results filed as inconclusive are left out. The source made the active and inactive calls. Unless noted, calls follow the shape of the dose curve; as a rule, active = well fitted curve in the direction sought with a large enough effect; inconclusive = small, poorly fitted or top-dose-only effect, or another doubt; inactive = no such curve, though single readings can be large; an effect the other way counts as inactive or inconclusive.

Experiments:
[1] = qHTS Assay for Identifying Gametocytocidal Compounds (AID 743244); also: potency is read from the fitted curve at half-maximal effect;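 as to max response: % is scaled to controls: 0 for no effect and ±100 for the full control effect; actives lower the fluorescent signal which means gametocytes are killed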; settings: P. falciparum 3D7 stage III-V gametocytes, alamarBlue, 72 h; max response: stronger effect = lower value
Outline: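 In this qHTS viability screen, late-stage 3D7 gametocytes are incubated with compound for 72 h, then with alamarBlue for 24 h; reduced resorufin fluorescence marks killing.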

[2] = qHTS profiling of the MIPE4 collection as inhibitors of Plasmodium falciparum (3D7) proliferation (AID 743344; call rule not given here;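 also: scaled between DMSO vehicle wells and 0.29 µM artemisinin as full inhibition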); settings: P. falciparum 3D7 in erythrocytes, SYBR Green DNA fluorescence, 72 h; at 28.5 µM (top of the series) unless noted
Outline: (§1)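 Erythrocytes infected with P. falciparum (0.3% parasitemia, 2.5% hematocrit) incubated with compounds 72 h at 37 C, 5% CO2. Lysis with saponin/Triton buffer containing SYBR Green I, overnight at room temperature in the dark; DNA fluorescence (485/535 nm) normalised to 0.29 uM artemisinin and DMSO.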

[3] = qHTS profiling of the MIPE4 collection as inhibitors of Plasmodium falciparum (DD2) proliferation (Rep 2) (AID 743346; call rule not given here); settings: P. falciparum Dd2 in erythrocytes, SYBR Green DNA, 72 h; at 28.5 µM (top of the series) unless noted
Outline: as §1

[4] = qHTS profiling of the MIPE4 collection as inhibitors of Plasmodium falciparum (HB3) proliferation (AID 743347; call rule not given here;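 also: plate controls were DMSO vehicle wells for no effect and artemisinin wells for full effect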); settings: P. falciparum HB3 in erythrocytes, SYBR Green DNA, 72 h; at 28.5 µM (top of the series) unless noted
Outline: as §1

[5] = High-throughput drug toxicity screening in the BPDCN cell line Gen2.2 (AID 1224824; call rule not given here;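 also: cells exposed to compounds for 48 h before reading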); settings: Gen2.2 BPDCN cells; at 45.8 µM (top of the series) unless noted
Outline: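 CellTiter-Glo luminescence read after 48 h compound exposure at 37 C defines viability; percent activity set with DMSO as 100% and bortezomib (9.2 uM final) as 0%. 500 exponentially growing cells per well, RPMI plus 10% FBS.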

[6] = High-throughput drug toxicity screening in the BPDCN cell line Cal-1 (AID 1224825; call rule not given here); settings: Cal-1 BPDCN cell viability, qHTS; at 45.8 µM (top of the series) unless noted
Outline: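 Cal-1 cells, 500 per well in phenol-red-free RPMI with 10% FBS, exposed to compounds for 48 hours at 37C, 5% CO2. Viability read by CellTiter-Glo luminescence; percent activity normalized to DMSO (100%) and 9.2 uM bortezomib final (0%).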

[7] = qHTS assay for measurement of the activity of small molecule inhibitors on Zika virus induced Caspase-3 activity in human iPSC derived neural progenitor cells (hNPCs) (AID 1224857); also: % of control where 0% means no effect; nearly all actives have a fitted effect of over 65% in size
Outline: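 In medium with heparin 2 ug/ml and cyclopamine 2 uM, hNPCs (350 cells/well) received compound for one hour and then Zika virus at 2 FFU/cell; caspase activity was measured by Caspase-Glo 3/7 luminescence 6 h post-infection.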

[8] = qHTS assay for measurement of the activity of small molecule inhibitors on Zika virus induced Caspase-3 activity in human astrocytoma cells (AID 1224859);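 also: plate controls were ZIKV-infected untreated cells for no effect and uninfected cells for full effect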
Outline: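 A cell-based luminescent caspase-3/7 assay used SNB-19 cells infected with ZIKV (2 FFU/cell) for 6 h following 1 h compound pretreatment.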

[9] = qHTS Screen of the MIPE 4.0 Collection Against Ewings Sarcoma (RDES) (AID 1259252); also: nearly all actives have a fitted effect of over 35% in size; also: potency is read from the fitted curve at half-maximal effect
Outline: (§2)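 Log-phase cells in RPMI with 5% FBS attached for 4 h, then received compounds as a titration for 48 h at 37C, 5% CO2. Viability was read by CellTiter-Glo luminescence and normalized to DMSO and no-cell wells.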

[10] = qHTS Screen of the MIPE 4.0 Collection Against Ewings Sarcoma (TC71) (AID 1259253); also: nearly all actives have a fitted effect of over 40% in size; also: potency is read from the fitted curve at half-maximal effect
Outline: as §2

[11] = qHTS Screen of the MIPE 4.0 Collection Against Ewings Sarcoma (EW8) (AID 1259255); also: nearly all actives have a fitted effect of over 35% in size; also: potency is read from the fitted curve at half-maximal effect;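 as to viability: 100% = DMSO-treated cells and 0% = medium-only wells without cells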
Outline: as §2

[12] = qHTS Screen of the MIPE 4.0 Collection Against Ewings Sarcoma (TC32) (AID 1259256); also: nearly all actives have a fitted effect of over 45% in size; also: potency is read from the fitted curve at half-maximal effect
Outline: as §2

[13] = qHTS assay to identify small molecule inhibitors of chordoma cells - UCH-1 (AID 1259355); also: % is scaled to controls: 0 for no effect and ±100 for the full control effect; nearly all actives have a fitted effect of over 55% in size
Outline: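 Cells (800/well) were seeded and left overnight at 37 C, 5% CO2, then treated with drugs at 15 concentrations plus a combination mix of auranofin, camptothecin, doxorubicin, rubitecan and topotecan. Viability after 48hr was read by CellTiter-Glo luminescence.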

[14] = qHTS profiling of the MIPE4 collection as inhibitors of Plasmodium falciparum (DD2) proliferation (AID 743345; call rule not given here); settings: P. falciparum Dd2 in erythrocytes, SYBR Green DNA, 72 h; at 28.5 µM (top of the series) unless noted
Outline: as §1

[15] = qHTS profiling for inhibitors of Plasmodium falciparum (3D7) proliferation (AID 743322);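 also: infected erythrocytes exposed to compound for 72 h before lysis; 100% = DMSO vehicle wells and 0% = 0.29 µM artemisinin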; settings: P. falciparum 3D7 proliferation; at 28.7 µM (top of the series)
Outline: as §1

[16] = qHTS profiling for inhibitors of Plasmodium falciparum (DD2) proliferation (AID 743323; call rule not given here); settings: lower = more inhibition; at 28.7 µM (top of the series)
Outline: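 1536-well qHTS; infected RBCs 0.3% parasitemia/2.5% Hct final; cpd 72 h 37 C 5% CO2; lysis buffer + SYBR Green I, o/n RT dark; FI 485/535; norm. to 0.29 uM artemisinin and DMSO, plate-stack corrected.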

[17] = qHTS profiling for inhibitors of Plasmodium falciparum (HB3) proliferation (AID 743324); settings: Plasmodium falciparum HB3 blood-stage proliferation; at 28.7 µM (top of the series);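 also: 100% = DMSO vehicle wells and 0% = artemisinin-treated control wells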
Outline: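 P. falciparum HB3 grown in erythrocytes (0.3% parasitemia, 2.5% hematocrit final) with compound for 72 h at 37 C, 5% CO2. Parasite DNA detected by SYBR Green after saponin/triton lysis overnight; normalized to 0.29 uM artemisinin and DMSO.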

Structure (SMILES) | max response [1] | parasite growth, % of DMSO control [2] [%] | parasite growth, % of control (lower = inhibition) [3] [%] | growth, % of control [4] [%] | cell viability, % of control (lower = more cytotoxic) [5] [%] | viability (% of control) [6] [%] | Potency [7] | Potency [8] | Potency [9] | Potency [10] | Potency [11] | Potency [12] | Potency [13] | parasite growth remaining, % of DMSO control (lower = more inhibition) [14] [%] | Potency [1] | remaining parasite growth % (stronger effect = lower value) [15] [%] | activity, percent of control [16] [%] | remaining proliferation (% of control), lower = more inhibition [17] [%]
O=C(O)c1cccnc1 | 3.31% (inactive) | 91.9 | 95.2 | 87.4 | 127 | 87.6 | inactive | inactive | inactive | inactive | inactive | inactive | inactive | – | – | – | – | –
CC(C)C1CCC(C(=O)N[C@H](Cc2ccccc2)C(=O)O)CC1 (stereo partly drawn) | – | 87.2 | 109 | 85.4 | 139 | 99.1 | inactive | inactive | inactive | inactive | inactive | inactive | inactive | 118 | – | – | – | –
CO[C@@H]1[C@@H](OC(N)=O)[C@@H](O)[C@H](Oc2ccc3c(O)c(NC(=O)c4ccc(O)c(CC=C(C)C)c4)c(=O)oc3c2C)OC1(C)C | 1.46% (inactive) | 61 | 39.2 | 45.7 | 13.9 | 44 | inactive | inactive | 5.9 µM (active) | 4.69 µM (active) | 2.09 µM (active) | 5.9 µM (active) | inactive | 75.8 | – | – | – | –
CC[C@H](NC(C)C)[C@H](O)c1ccc(O)c2[nH]c(=O)ccc12 | 0.956% (inactive) | 96.3 | 92.5 | 96.3 | 160 | 121 | inactive | inactive | inactive | inactive | inactive | inactive | inactive | 107 | – | – | – | –
O=NN(CCCl)C(=O)NC1CCCCC1 | -7.36% (inactive) | – | – | – | 110 | 102 | inactive | inactive | inactive | inactive | inactive | inactive | inactive | – | – | – | – | –
COc1ccccc1OCC(O)COC(N)=O (stereo not drawn) | -1.63% (inactive) | 94.6 | 142 | 111 | 109 | 124 | inactive | inactive | inactive | inactive | inactive | inactive | inactive | 96.9 | – | – | – | –
CCOc1cc(N)c(Cl)cc1C(=O)NCC1CN(Cc2ccc(F)cc2)CCO1 (stereo not drawn) | 1.28% (inactive) | 105 | – | 99 | 376 | 98.6 | inactive | inactive | inactive | inactive | inactive | inactive | – | 101 | – | – | – | –
CCOC(=O)[C@H](CCc1ccccc1)N[C@H]1CCc2ccccc2N(CC(=O)O)C1=O | – | 9.1 | – | 11.1 | 22.7 | 22.3 | inactive | inactive | 23.5 µM (active) | 20.9 µM (active) | 23.5 µM (active) | 23.5 µM (active) | inactive | 9.11 | – | – | – | –
CC(C)(C)C(=O)OCOP(=O)(COCCn1cnc2c(N)ncnc21)OCOC(=O)C(C)(C)C | – | 68.2 | – | 82.4 | 3.53 | 2.56 | inactive | inactive | 0.372 µM (active) | 0.833 µM (active) | 0.209 µM (active) | inactive | inactive | 96.8 | – | – | – | –
O=c1cc(O)c(Cl)c[nH]1 | – | 29 | – | 21.5 | 246 | 39.2 | inactive | inactive | inactive | inactive | inactive | inactive | inactive | 122 | – | – | – | –
COC(=O)Nc1nc2ccc(S(=O)c3ccccc3)cc2[nH]1 (stereo not drawn) | 20.6% (inactive) | 67 | 68.5 | 104 | 86.3 | 22.2 | inactive | inactive | 11.8 µM (active) | 18.7 µM (active) | 13.2 µM (active) | 11.8 µM (active) | – | 82.8 | – | – | – | –
CC(N)C12CC3CC(CC(C3)C1)C2 (stereo not drawn) | – | 76.2 | – | 96.9 | 175 | 105 | inactive | inactive | inactive | inactive | inactive | inactive | inactive | 12.6 | – | – | – | –
Cn1c(=O)c2c(ncn2CC(O)CO)n(C)c1=O (stereo not drawn) | – | 85.8 | – | 56.5 | 104 | 100 | inactive | inactive | inactive | inactive | inactive | inactive | inactive | 88.3 | – | – | – | –
NC(=O)c1cccnc1 | 0.464% (inactive) | 98.2 | 122 | 105 | 114 | 101 | inactive | inactive | inactive | inactive | inactive | inactive | – | 97.3 | – | – | – | –
CC(C)C[C@H](NC(=O)[C@H](CCc1ccccc1)NC(=O)CN1CCOCC1)C(=O)N[C@@H](Cc1ccccc1)C(=O)N[C@@H](CC(C)C)C(=O)[C@@]1(C)CO1 | – | 5.1 | – | 6.02 | 5.77 | 3.67 | inactive | inactive | 0.0187 µM (active) | 0.0372 µM (active) | 0.0132 µM (active) | 0.0148 µM (active) | – | 7.08 | 0.0118 µM (active) | -0.503 | -1.29 | 0.46
Cn1nnc2c(C(N)=O)ncn2c1=O | -7.58% (inactive) | 97.2 | – | 98.2 | 79.7 | 80.1 | inactive | inactive | inactive | inactive | inactive | inactive | – | 86.5 | – | – | – | –
